# Screening data deposited in PubChem BioAssay by several laboratories.
# Compounds with a hit are over-represented: about 3.7% of the library has one in this group of screens.
# FBA Mtb inh = inhibitors of M. tuberculosis fructose-bisphosphate aldolase. P9WQA3. purified M. tuberculosis FBA, fluorescence read-out. inhibition, % at 1 µM. hit rate 2.3% among 360,000;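 note: 0% = vehicle and 100% = reference inhibitor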
# Target sequence (P9WQA3 whole entry, looked up): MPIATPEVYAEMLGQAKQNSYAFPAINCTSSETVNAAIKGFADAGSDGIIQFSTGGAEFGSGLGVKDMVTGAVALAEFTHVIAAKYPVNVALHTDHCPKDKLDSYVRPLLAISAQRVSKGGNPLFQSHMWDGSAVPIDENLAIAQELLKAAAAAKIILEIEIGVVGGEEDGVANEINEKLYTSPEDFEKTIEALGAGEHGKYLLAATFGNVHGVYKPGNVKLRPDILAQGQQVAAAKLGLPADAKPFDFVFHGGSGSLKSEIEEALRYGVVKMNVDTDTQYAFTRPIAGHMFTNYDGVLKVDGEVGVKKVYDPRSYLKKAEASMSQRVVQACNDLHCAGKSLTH
# GDH-TPI counter-1 = GDH-TPI coupled enzyme inhibition counter-screen; GDH-TPI coupled enzyme counterscreen, NADH absorbance; AID 588335; inhibition, % at 4.8 µM; hit rate 1.2% among 360,000; in the data active = inhibition above about 30%;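 note: 0% = DMSO wells and 100% = wells lacking the enzyme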
# FadD28 FP inh = blocks FadD28 binding to the bisubstrate probe. fluorescence polarization. inhibition, % at 12.5 µM. hit rate 0.22% among 360,000. AID 588549; in the data active = inhibition above about 8.5%, passing the limit was not always enough
# Rv3671c protease = inhibits the M. tuberculosis serine protease Rv3671c | P9WHR9 | hit rate 0.048% among 320,000 | inhibition, % at 5.96 µM; in the data active = inhibition above about 38%;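 note: extracellular domain of Rv3671c used as enzyme; 0% = enzyme with DMSO and 100% = no enzyme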
# Mtb betalactam = beta-lactam sensitization of Mtb H37Rv; M. tuberculosis H37Rv growth with meropenem, percent inhibition; inhibition, % at 25 µM; hit rate 0.27% among 330,000; AID 434955; call rule not given here;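 note: growth measured after seven days incubation then overnight dye step; 0% = bacteria only wells and 100% = bacteria with antibiotic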
# Mtb UGM inh = inhibitors of M. tuberculosis UDP-galactopyranose mutase; purified UGM, fluorescence polarization probe displacement; P9WIQ1; hit rate 0.06% among 320,000; inhibition, % at 10 µM; AID 504406; in the data active = inhibition above about 10%, passing the limit was not always enough
# Mtb FBA inh conf = confirmation of M. tuberculosis fructose-bisphosphate aldolase inhibitors. shares compounds with FBA Mtb inh. purified M. tuberculosis FBA, fluorescence read-out. inhibition, % at 1 µM. hit rate 78% among 5,600. AID 651616;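 note: 0% = vehicle wells and 100% = reference inhibitor wells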
# GDH-TPI counter-2 = counter-screen for M. tuberculosis FBA inhibitors: GDH-TPI coupled enzyme inhibition; inhibition, % at 1 µM; shares compounds with FBA Mtb inh; GDH-TPI coupled enzyme counterscreen, fluorescence; hit rate 81% among 5,600; in the data active = inhibition above about 10%
# * marks the source's active call; other numbers are inactive results; nt = not tested or not shown; + = active, no number. Cut-off read from the data, not from the text of the source, unless noted: active = inhibition above about 27%; inactive = the rest.
SMILES,FBA Mtb inh,GDH-TPI counter-1,FadD28 FP inh,Rv3671c protease,Mtb betalactam,Mtb UGM inh,Mtb FBA inh conf,GDH-TPI counter-2
CC1CN(S(=O)(=O)c2cccc(C(=O)NCC3COc4ccccc4O3)c2)CC(C)O1 (stereo unspecified),-1.8,10.7,0.4,-2.4,1.5,0.5,nt,nt
COc1cc2oc(=O)ccc2cc1[C@@H](O)[C@@H]1OC(C)(C)OC1(C)C,29.5*,12.8,-1.8,-0.4,6.3,2.9,79.2*,40.1*
CCCc1c(O)c2ccccc2[nH]c1=O,29.9*,-9.1,-0.6,-1.8,10.0,-0.2,49.7*,41.6*
CCN1CCSc2ccc(C(=O)NCc3ccccc3F)cc21,86.9*,12.0,-0.7,2.7,2.2,3.4,+,+
COc1ccc(NC(=O)CN(C)C(=O)c2cc(-c3ccco3)nc3ccccc23)cc1,45.1*,13.6,-0.7,10.0,-5.7,-0.6,+,+
CCc1cc(=O)oc2cc(OCC(=O)N3CC[C@@]4(O)CCCC[C@H]4C3)ccc12,30.3*,28.4,0.5,0.5,-7.5,-2.7,64.2*,48.4*
Cn1cccc1/C=N/NC(=O)Cc1ccccc1,-2.3,23.9,-4.1,-2.2,-6.6,-0.1,nt,nt
C=C(C)COc1ccc2c(C)c(CCC(=O)N3C[C@H]4C[C@@H](C3)c3cccc(=O)n3C4)c(=O)oc2c1,70.3*,23.5,-1.0,7.6,-3.3,3.0,65.3*,52.8*
C=C(C)COc1cc2oc(=O)c(CC(=O)N3C[C@H]4C[C@@H](C3)c3cccc(=O)n3C4)c(C)c2cc1Cl,67.5*,22.6,-2.0,4.4,-4.0,0.7,1.6,-3.0
Nc1nc(-c2ccccc2)c(-c2ccccc2)o1,5.2,-3.5,-0.4,3.2,-11.9,-0.4,nt,nt
O=C(Nc1ccc(NC(=O)c2ccccc2O)cc1)Nc1ccc(F)cc1F,34.4*,16.1,-1.6,-27.0,-4.7,-0.3,53.2*,51.1*
Cc1ccc(C(=O)Nc2cccnc2)cc1C,1.3,7.1,-0.4,nt,nt,nt,nt,nt
O=C(O)c1ccccc1NC(c1ccccc1)c1ccc2cccnc2c1O (stereo unspecified),37.9*,13.3,-1.3,nt,nt,nt,+,+
c1ccc(-c2nc(-c3nccc4ccccc34)oc2-c2ccccc2)cc1,62.4*,5.2,-3.9,-29.3,27.9,3.4,91.2*,52.0*
O=C(Nc1ccc2c(c1)OCO2)c1csc([C@@H]2O[C@H](CO)[C@H](O)[C@H](O)[C@H]2O)n1,-0.3,8.4,-0.5,nt,nt,nt,nt,nt
COc1ccc2ccc(=O)oc2c1CC(O)C(C)(C)O (stereo unspecified),66.2*,13.7,-1.6,3.1,-6.2,-2.2,3.5,-4.8
CC(C)(O)C1Cc2cc(/C=C/C(=O)O)c(O)cc2O1 (stereo unspecified),7.7,15.1,1.4,nt,nt,nt,nt,nt
CN1C(=O)c2ccc(NC(=O)c3ccc(Cl)cc3Cl)cc2C1=O,37.5*,4.3,-0.2,-6.8,-5.3,1.7,95.1*,70.0*
O=C(Nc1ccccc1F)c1ccc2sc([C@H]3C[C@H](O)[C@@H](CO)O3)nc2c1,-2.5,5.3,-2.4,nt,nt,nt,nt,nt
Cc1cc2n(n1)C(c1ccc(N(C)C)cc1)Nc1ccccc1-2 (stereo unspecified),32.6*,28.9,-4.6,12.2,6.1,1.8,97.9*,81.7*
Cc1ccc(F)c(S(=O)(=O)NC(=O)C2(C)CCN2C(=O)Cc2cc(F)ccc2F)c1 (stereo unspecified),1.0,9.7,-1.1,nt,nt,nt,nt,nt
C[C@@H](C(=O)NCCc1ccccc1F)N1C(=O)N2CCc3c([nH]c4ccccc34)[C@@]2(C)C1=O,31.8*,-3.9,-1.0,-5.3,-7.3,0.5,+,188.2*
CC1(C)Cc2c(c(-c3ccco3)nc3sc4c(NCC5CCCO5)ncnc4c23)CO1 (stereo unspecified),14.4,26.0,-7.2,-1.7,18.2,1.0,nt,nt
CCNC(=O)C1(C)CCN(C(=O)c2ccc(OC(F)F)cc2)C1 (stereo unspecified),-0.4,8.2,-0.8,nt,nt,nt,nt,nt
Cc1[nH]c2ccc(C(=O)N3CCN(c4ccc(F)cc4)CC3)cc2c1C,30.3*,9.5,-0.3,2.7,2.2,1.2,158.2*,119.8*
